High-throughput results deposited in PubChem BioAssay by National Center for Advancing Translational Sciences (NCATS).
An excerpt weighted towards active compounds, which were near 8.7% of everything screened.
Pf growth 48h: Primary qHTS for delayed death inhibitors of the malarial parasite plastid, 48 hour incubation; AID 504832, 2011; P. falciparum luciferase growth in erythrocytes, 48 h; 5.9% of 310,000 active; Potency, µM (doses to about 28.7 µM), for inactives: top-dose activity change, negative = inhibition, most hits filed as inhibitors
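A one-generation exposure of luciferase-tagged malaria parasites in RPMI 1640/Albumax erythrocyte culture, 37 C and 5% CO2. Inhibition is inferred from decreased luminescence after adding detection reagent.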
AMA1-RON2 inh: qHTS for Inhibitors of AMA1-RON; Towards Development of Antimalarial Drug Lead: Primary Screen. AlphaScreen AMA1-biotinylated RON2 peptide binding. Potency, µM (top dose mostly 58.2 µM), for the others: at the highest dose activity change, negative = inhibition, usual class: inhibitors. 0.2% of 360,000 active. AID 720542, 2013;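 also: 0% = vehicle wells and -100% = peptide control; nearly all actives have a fitted effect of over 45% in size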
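AMA1 (3D7) with his tag at 25 nM final met compounds first, then biotinylated RON2 peptide at 25 nM; detection used donor plus acceptor beads, 10 µg/mL apiece, read by AlphaScreen after 30 min at room temperature.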
Pf growth 96h: Primary qHTS for delayed death inhibitors of the malarial parasite plastid, 96 hour incubation. 6.9% of 320,000 active. Potency, µM (titrated, usually from 28.7 µM), for the others: at the top dose activity change, negative = inhibition, most hits filed as inhibitors. P. falciparum luciferase reporter growth, 96 h
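Delayed-death screen, second-generation endpoint: infected erythrocytes, 2% hematocrit, 0.05% parasitemia final; 96 hours at 37 C, 5% CO2; luciferase detection reagent; luminescence decrease equals reduced growth.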
Vaccinia mCherry: qHTS for Stage-Specific Inhibitors of Vaccinia Orthopoxvirus: mCherry Reporter Primary qHTS; Vaccinia virus mCherry reporter infection, fluorescence; Potency, µM (doses to about 36.5 µM), for inactives: at the highest dose activity change, negative = inhibition, hits mostly inhibitors; 0.63% of 310,000 active; AID 720579, 2013; calls by dose curve; tested in A549 cells; also: nearly all actives have a fitted effect of over 35% in size
Vaccinia Venus: qHTS for Stage-Specific Inhibitors of Vaccinia Orthopoxvirus: Venus Reporter Primary qHTS | 0.46% of 330,000 active | Vaccinia virus Venus reporter expression, fluorescence | Potency, µM (doses to about 36.5 µM), inactives show top-dose activity change, negative = inhibition, most hits filed as inhibitors; calls by dose curve; tested in A549 cells; also: nearly all actives have a fitted effect of over 30% in size
* hit, by the source's call; i = inactive; u = inconclusive; x = no result given; [ ] = dose if it differs, or a comment. Unless noted, calls follow the shape of the dose curve; as a rule, active = well fitted curve in the direction sought with a large enough effect; inconclusive = small, poorly fitted or top-dose-only effect, or another doubt; inactive = no such curve, though single readings can be large; an effect the other way counts as inactive or inconclusive. Unless noted, % is scaled to controls: 0 for no effect and ±100 for the full control effect; potency is read from the fitted curve at half-maximal effect.

SMILES | Pf growth 48h | AMA1-RON2 inh | Pf growth 96h | Vaccinia mCherry | Vaccinia Venus
COc1ccc(CCNC(=O)CCCn2c(=O)c3ccccc3n(CC(=O)Nc3c(C)cc(C)cc3C)c2=O)cc1OC | x | x | x | 5% | 3%
Cc1ccc(NC(=O)c2ccc([N+](=O)[O-])o2)cc1S(=O)(=O)N1CCOCC1 | 9.3µM* | 3% | 9.3µM* | u | u
COc1ccc(C(=O)Nc2ccnn2C2CCN(C(C)CSC)CC2)cc1 (configuration not stated) | 14% | 1% | 2.9µM* | x | x
O=C(CCC(=O)Nc1nnc(C2CCCCC2)s1)NCc1cccs1 | 20% | -8% | 10µM* | -2% | -13%
Cc1cc(C)c2c(CC(=O)N(Cc3ccc(Cl)cc3)Cc3ccco3)coc2c1 | x | x | x | -25% | -8%
NC(=O)c1c(NC(=O)CN2CCCC2)sc2c1CCCC2 | 23% | 46% | 12µM* | -27% | -13%
COc1ccccc1CN1C(=O)CN(C2CCCCCC2)C(=O)C1c1ccc(F)cc1 (configuration not stated) | u | 0% | 10µM* | 6% | 6%
O=C(Nc1cccc(-c2csc(Nc3ccc(Cl)cc3)n2)c1)c1cc([N+](=O)[O-])cc(C(F)(F)F)c1 | 1.7µM* | -3% | 2.1µM* | u | u
Cc1nc(-c2ccc(S(=O)(=O)N3CCN(c4cccc(Cl)c4)CC3)cc2)co1 | x | x | x | -14% | -5%
CCOC(=O)c1sc2nc(CSc3ccccc3)nc(N3CCCN(C)CC3)c2c1C | u | -14% | u | u | u
Cc1cccc(Cn2cnc3c(nnn3Cc3ccc(Cl)cc3)c2=O)c1 | u | 35% | 4.1µM* | x | x
Cc1ccc(CNC(=O)c2nccnc2C(=O)O)cc1 | 3% | -16% | 4.7µM* | i | -12%
Cc1ccccc1OCCC(=O)Nc1ccc(S(=O)(=O)N(C)C2CCN(C)CC2)cc1 | 2.9µM* | 7% | 3.7µM* | u | u
COC(=O)c1cnn(-c2ccc(C(=O)Nc3ccc(C(C)=O)cc3)cc2)c1N | 5.2µM* | x | u | -2% | -10%
CN(C)c1nc(N(C)C)nc(N2CC(=O)N(c3ccccc3)C2=N)n1 | 2.9µM* | -4% | 126% | -1% | -28%
CCOC(=O)c1cc(S(=O)(=O)Nc2ccc(OC)c(Cl)c2)[nH]n1 | x | x | x | 0% | -8%
Cc1cccc(NC(=S)N/N=C/c2ccc([N+](=O)[O-])s2)c1 | u | -24% | u | 11µM* | 22µM*
O=C(CNc1cccc(S(=O)(=O)N2CCCC2)c1)Nc1cccc(F)c1 | 3.7µM* | -7% | 10µM* | i | -17%
CCCCCC(=O)Nc1nc(C)c(-c2csc(Nc3cc(OC)ccc3OC)n2)s1 | 6.6µM* | -5% | 12µM* | u | u
O=C(Oc1c(CN2CCOCC2)cc(Cl)c2cccnc12)c1ccccc1F | -13% | -31% | 2.1µM* | 7.9µM* | 10µM*
Cc1cccc(/C(N)=N/OC(=O)c2ccoc2C)c1 | u | 2% | 16% | 1% | -5%
O=C(Cc1ccc(-n2c(=O)[nH]c3ccccc3c2=O)cc1)N1CCN(c2ccccc2)CC1 | 12µM* | -3% | 37% | x | x
O=C(c1cc2ccccc2oc1=O)N1CCN(c2ccc(Cl)cc2)CC1 | x | x | x | -3% | 2%
Cc1ccc(-n2nnc(-c3nc(-c4cccs4)no3)c2N)c(C)c1 | x | x | x | -8%[7.34 µM] | -4%[7.34 µM]
Cc1cc(C)cc(N2CCn3c2nc2c3c(=O)n(C/C=C/c3ccccc3)c(=O)n2C)c1 | x | x | x | -13% | -4%
SMILES | Pf growth 48h | AMA1-RON2 inh | Pf growth 96h | Vaccinia mCherry | Vaccinia Venus
Cc1cccc(C(=O)n2nc(-c3cccnc3)nc2NCc2ccc(F)cc2)c1 | x | x | x | -14% | -10%
Cc1ccc(CN(C(=O)Cc2cccs2)C(C(=O)NC2CCCC2)c2ccncc2)cc1 (configuration not stated) | u | -3% | 1% | x | x
c1ccc2sc(-c3cc4c(c(OC5CCOC5)c3)OCCN(Cc3cccn3-c3nccs3)C4)nc2c1 (configuration not stated) | x | x | x | -12% | -5%
CN1C(=O)c2cccc(N(C)C)c2C1=O | -11% | u | -8% | -9% | -10%
COc1ccc(Cn2c(C(=O)O)c(CNC3CCCCCC3)c3ccc(OC)cc32)cc1 | x | x | x | -19% | -6%
COc1ccc(CNC(=O)CC2N=C3c4ccccc4N=C(SCC(=O)Nc4ccc(C(C)C)cc4)N3C2=O)cc1 (configuration not stated) | x | x | x | i | -10%
Cc1cc(C)nc(SCC(=O)N/N=C/c2cccn2-c2ccc(O)cc2)n1 | u | -4% | x | x | -10%
O=C(Cc1cccs1)Nc1ccc(Cl)c(S(=O)(=O)N2CCOCC2)c1 | 10µM* | 4% | u | i | -14%
O=S(=O)(c1ccccc1)N1CCN=C1SCc1ccc(Cl)c(Cl)c1 | u | 92% | u | -13% | u
O=C(CN1C(=O)NC2(CCc3ccccc32)C1=O)Nc1c(Cl)cccc1Cl (configuration not stated) | x | 7% | x | x | x
COc1ccc(-c2nc3scc(CCNS(=O)(=O)c4ccc(C)cc4)n3n2)cc1 | x | x | x | -10% | -17%
COc1cc(CNC(C)(C)CO)cc(Br)c1OCc1ccc(Cl)cc1Cl | 12µM* | -7% | 13µM* | u | u
Cc1cccn2c(=O)c(C(=O)NC3CCCCC3)c(O)nc12 | u | -4% | u | x | x
CCCc1ccc(OCc2ccc(C(=O)N3CCN(c4ccccn4)CC3)o2)c(OC)c1 | 13µM* | -20% | -1% | -19% | -18%
CCS(=O)(=O)Nc1ccc(C2=NN(C(=O)c3ccco3)C(c3ccc(C)cc3)C2)cc1 (configuration not stated) | 10µM* | -3% | u | x | x
COc1ccc(S(=O)(=O)N2CCOCC2)cc1NC(=O)Cc1c(Cl)cccc1Cl | u | 21% | 8.3µM* | -18% | -7%
O=C(NCCc1ccccc1)c1ccccc1Cl | 100% | 8% | -24% | -4% | -7%
COc1ccc(C)cc1-n1c(SCC(=O)Nc2cc(C)on2)nc2ccccc2c1=O | 0% | -8% | u | -8% | -3%
O=C(CCN1C(=O)c2ccccc2S1(=O)=O)Nc1ccc(C(=O)O)cc1 | 36% | -6% | 10µM* | -2% | -3%
COc1ccc(CC(=O)NNS(=O)(=O)c2ccccc2[N+](=O)[O-])cc1 | 24% | -3% | 4.7µM* | -3% | -9%
CCC(=O)OCc1cnc(C)c2oc(=O)c(C(=O)Nc3ccccc3C(F)(F)F)cc12 | x | x | x | -19% | -7%
